The record followed here is PubChem BioAssay AID779 (Sanford-Burnham Center for Chemical Genomics, 2007).

Active and inactive are the calls of the source. How the calls were made is not given here. Some results are limits rather than exact numbers.

The assay can be described thus: PLAP enzyme activity inhibition – biochemical, colorimetric, counter-screen, dose response (AID 779). To be noted: colorimetric OD read-out. (Counterscreens check selectivity or assay interference.)
The IC50 is the concentration needed to halve the response being measured. Turning to `CSc1ccccc1N=Cc1nc(-c2ccccc2)oc1O`, the IC50 is > 50 µM (inactive).
For the molecule `CC(=O)Nc1ccc(NC2=Nc3ccccc3N3C2=Nc2c(c(C)nn2-c2ccccc2)C3c2ccccc2)cc1` (configuration not stated), the IC50 was > 50 µM (inactive).
Turning to `CCCCN1C(=O)/C(=C/C=C2\N(C)c3ccccc3C2(C)C)SC1=S`, the IC50 is > 50 µM (inactive).
Consider `CN(C)c1ccc(/C=C/C(=O)c2cccc(Br)c2)cc1`, for which the IC50 was > 50 µM (inactive).
Take `CCOc1ccc(S(=O)(=O)N(CC(=O)N/N=C/c2ccc(-c3ccc([N+](=O)[O-])cc3)o2)c2ccccc2)cc1`: the IC50 is > 50 µM (inactive).
Regarding `COC(=O)Sc1nnc(-c2ccc(Br)cc2)o1`, the IC50 is > 50 µM (inactive).
To `COc1ccccc1N1CSC2=C(C#N)C(c3ccc(SC)cc3)CC(=O)N2C1` (configuration not stated) belongs > 50 µM (inactive); to `Fc1ccc(-c2cc3nc4c(c(N5CCOCC5)n3n2)CCCC4)cc1`, > 50 µM (inactive); to `Cc1cc2cc(CNC(=O)c3ccc(S(=O)(=O)N4CCCCC4)cc3)ccc2n1C`, > 50 µM (inactive).
To `CCOC(=O)c1c(C)oc2c1c(C(c1cccnc1)N1CCOCC1)c(O)c1ccccc12` (configuration not stated) belongs > 50 µM (inactive).
The figure for `Cc1cc2ccccc2n1CCNC(=O)c1ccccc1` is > 50 µM (inactive); for `COc1ccc(/C=c2\sc3nc(-c4ccccc4)c(-c4ccccc4)n3c2=O)cc1OC` it is > 50 µM (inactive).
As to `Cc1ccc2cc(/C=C3\N=C(c4ccccc4)OC3=O)c(N3CCOCC3)nc2c1`, the IC50 is > 50 µM (inactive).
As for `CCNc1ccc(Br)cc(C(=O)/C=C/c2ccc3c(c2)OCO3)c1=O`, the IC50 was > 50 µM (inactive).
Turning to `O=S(=O)(c1ccc2nc(-c3ccco3)c(-c3ccco3)nc2c1)N1CCOCC1`, the IC50 is > 50 µM (inactive).
As for `O=C1/C(=C\c2ccco2)SC(=S)N1Cc1ccccc1`, the IC50 was > 50 µM (inactive).
The figure for `N#Cc1sc2nc(-c3cccs3)cc(-c3ccccc3)c2c1N` is > 50 µM (inactive); for `Cc1ccc(C)c(N(CC(=O)N/N=C/c2ccc(-c3ccc([N+](=O)[O-])cc3)o2)S(=O)(=O)c2ccccc2)c1` it is > 50 µM (inactive); for `CCn1nc(-c2ccccc2)c2nc3ccccc3nc21` it is > 50 µM (inactive).
As to `COc1ccc(NC2=Nc3ccccc3N3C2=Nc2c(c(C)nn2-c2ccc(C)cc2)C3c2cccnc2)cc1` (configuration not stated), the IC50 is > 50 µM (inactive).
The figure for `CS(=O)(=O)N(CC(=O)Nc1cccc(Cl)c1)c1ccccc1Cl` is > 50 µM (inactive).
Consider `O=C(O)c1ccccc1C(=O)NNc1ccc(F)cc1`, for which the IC50 is > 50 µM (inactive).
For the molecule `CCOC(=O)C1=C(c2ccccc2)N=c2s/c(=C\c3cc(OC)c(OC)c(OC)c3)c(=O)n2C1c1cccs1` (configuration not stated), the IC50 is > 50 µM (inactive).
As to `COC(=O)CSc1nc(-c2ccccc2)cc(-c2ccco2)c1C#N`, the IC50 is > 50 µM (inactive).
As for `Cn1c(=O)[nH]c(=O)c2c1nc1n2CCN1Cc1ccccc1`, the IC50 was > 50 µM (inactive).
Consider `O=C(CCN1C(=O)/C(=C/C=C/c2ccccc2)SC1=S)Nc1nccs1`, for which the IC50 is > 50 µM (inactive).
As for `COc1ccc(-n2c(NC(=O)c3ccc(Br)o3)c(C#N)c3nc4ccccc4nc32)cc1`, the IC50 is > 50 µM (inactive).
On to `CC(C(=O)O)N1C(=O)/C(=C/C=C/c2ccco2)SC1=S` (configuration not stated), for which the IC50 was > 50 µM (inactive).
As for `C=CCn1c(SCC(=O)Nc2ncc(Cc3cc(C(F)(F)F)ccc3Cl)s2)nnc1-c1ccncc1`, the IC50 is > 50 µM (inactive).
`COc1cc(/C=C2\SC(=S)N(Nc3ccccc3)C2=O)cc(OC)c1OC`: the IC50 was > 50 µM (inactive).
In the case of `C/C(=C\C(=O)c1ccccc1)NNc1nc2ccccc2s1`, the IC50 was > 50 µM (inactive).
In the case of `CN(C)c1ccc(/C=C/C=C2/SC(=S)N(c3ccccc3)C2=O)cc1`, the IC50 is > 50 µM (inactive).
